Experimental findings from PubChem BioAssay (NCI) are described below.

Structures are written as SMILES. Compounds without any hit were thinned out: in the full panel of roughly 83,000, 20% have a hit.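 96-well plates, one dose, 48 hours. Percent growth reported; active if below 10.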 Unmarked numbers belong to inactive results. Activity calls are given as the source filed them.

Among the test systems are NCI-H23 lung; NCI-H226 lung; NCI-H322M lung; HOP-62 NSCLC; NCI-H460 lung; HOP-92 NSCLC; NCI-H522 lung; A549/ATCC NSCLC; 786-0 renal; COLO 205 colon; DU-145 prostate; K-562 leukemia; MALME-3M melanoma; MDA-MB-231 breast; RXF 393 renal; SF-268 CNS; SF-295 CNS; SF-539 CNS; UACC-257 melanoma; M14 melanoma.
Holding throughout (experiment): NCI-60 one-dose screen, 48 h (100 = growth as untreated, 0 = no growth, -100 = all killed)
Holding throughout (conditions): 10 µM unless noted

For the compound `NC(=N\N=C/c1cccc([N+](=O)[O-])c1)/C(N)=N\N=C/c1cccc([N+](=O)[O-])c1`, the growth in the test with NCI-H23 lung was 78.4%; with NCI-H226 lung, 64%; in the test with NCI-H322M lung it was 110%; in the test on HOP-62 NSCLC, 10.6%; with NCI-H460 lung it was -21.5% (active); in the test on HOP-92 NSCLC, 73.9%. In addition, the growth is 66.9% in the test with NCI-H522 lung; 15.6% with A549/ATCC NSCLC; 109% in the test on 786-0 renal; 19.4% with COLO 205 colon; 58.1% with DU-145 prostate; 36.1% with K-562 leukemia. Moreover, the growth in the test on MALME-3M melanoma is 81.4%; with MDA-MB-231 breast it was 93.4%; in the test with RXF 393 renal, 72.9%; with SF-268 CNS, 65.9%; in the test with SF-295 CNS, 92.9%; in the test with SF-539 CNS it was 89.1%. Further, the growth is 85.6% with UACC-257 melanoma and 92.8% with M14 melanoma.

With `Cc1ccc2nc(NC(=O)CSc3nc(Nc4ccc([N+](=O)[O-])cc4)c(C#N)c(-c4ccccc4)n3)sc2c1`, the growth is 99.6% in the test on NCI-H23 lung; 98.7% in the test with NCI-H226 lung; 92.6% in the test with NCI-H322M lung; 95.6% in the test on HOP-62 NSCLC; 98.7% in the test on NCI-H460 lung; 90.9% with HOP-92 NSCLC. In addition, the growth with NCI-H522 lung is 87.3%; in the test with A549/ATCC NSCLC, 93.8%; in the test on 786-0 renal, 101%; with COLO 205 colon it was 108%; in the test with DU-145 prostate, 104%; in the test on K-562 leukemia it was 87.6%. For the same compound, the growth in the test with MALME-3M melanoma is 110%; with MDA-MB-231 breast, 93.7%; with RXF 393 renal it was 92.7%; with SF-268 CNS, 93.7%; in the test with SF-295 CNS it was 95.6%; with SF-539 CNS, 92.8%. Also, the growth was 105% in the test on UACC-257 melanoma and 114% with M14 melanoma.

Take `COc1ccc(C(=O)/C=C/c2c(C(F)(F)F)nc3sccn23)cc1OC`: the growth with NCI-H23 lung is 22.7%; in the test on NCI-H226 lung, 53.5%; with NCI-H322M lung it was 34.6%; in the test on HOP-62 NSCLC, 25%; in the test with NCI-H460 lung it was -46.6% (active); in the test on HOP-92 NSCLC, 78.2%. For the same compound, the growth in the test on NCI-H522 lung was 93.1%; in the test on A549/ATCC NSCLC it was 73.8%; in the test on 786-0 renal, 32%; with COLO 205 colon, 27.3%; with DU-145 prostate, -24.6% (active); in the test on K-562 leukemia it was -15.1% (active). For the same compound, the growth with MALME-3M melanoma is 71.4%; with MDA-MB-231 breast it was 36.8%; with RXF 393 renal it was 39.1%; in the test with SF-268 CNS, 15.4%; in the test on SF-295 CNS, -9.31% (active); in the test on SF-539 CNS, -5.52% (active). Besides, the values for the growth in the test on UACC-257 melanoma and in the test on M14 melanoma were 56.8% and 28.5%, respectively.

Turning to `COc1cc(/C=C2\C(=O)ON=C2C)cc(OC)c1OC`, the growth in the test on NCI-H23 lung was 98.6%; with NCI-H226 lung, 100%; in the test on NCI-H322M lung, 95.1%; with HOP-62 NSCLC, 97%; with NCI-H460 lung, 110%; in the test on HOP-92 NSCLC, 87.8%. Also, the growth is 98.5% with NCI-H522 lung; 96.1% in the test on A549/ATCC NSCLC; 103% with 786-0 renal; 105% in the test on COLO 205 colon; 108% in the test with DU-145 prostate; 95% in the test on K-562 leukemia. The growth in the test on MALME-3M melanoma is 102%; in the test with MDA-MB-231 breast it was 98.3%; in the test with RXF 393 renal, 114%; with SF-268 CNS, 95.7%; with SF-295 CNS it was 100%; in the test on SF-539 CNS, 94.7%. Also, the values for the growth in the test with UACC-257 melanoma and in the test with M14 melanoma were 103% and 96%, respectively.

Regarding `O=C1Nc2ccccc2/C1=C/c1cn(C(=O)c2ccc(Cl)cc2)c2ccccc12`, the growth is 90.8% in the test with NCI-H23 lung; 92.3% with NCI-H226 lung; 127% in the test with NCI-H322M lung; 111% in the test on HOP-62 NSCLC; 107% in the test on NCI-H460 lung; 99.3% in the test with HOP-92 NSCLC. In addition, the growth in the test on NCI-H522 lung was 85.6%; with A549/ATCC NSCLC, 101%; with 786-0 renal, 111%; with COLO 205 colon, 58.2%; in the test on DU-145 prostate, 118%; in the test with K-562 leukemia it was 85.7%. Besides, the growth in the test with MALME-3M melanoma is 118%; in the test with MDA-MB-231 breast, 77.7%; in the test with RXF 393 renal, 130%; in the test with SF-268 CNS it was 99.9%; with SF-295 CNS, 114%; in the test with SF-539 CNS, 99.4%. Also, the growth in the test with UACC-257 melanoma was 99.7%; in the test on M14 melanoma, 102%.

For `NC[C@H](O)c1ccc(O)c(O)c1`, the growth in the test on NCI-H23 lung was 98.8%; in the test on NCI-H226 lung, 109%; in the test on NCI-H322M lung, 110%; in the test on HOP-62 NSCLC it was 105%; with NCI-H460 lung, 103%; with HOP-92 NSCLC it was 65.8%. Besides, the growth in the test with NCI-H522 lung is 102%; with A549/ATCC NSCLC, 109%; in the test with 786-0 renal it was 108%; in the test on COLO 205 colon it was 109%; with DU-145 prostate it was 106%; with K-562 leukemia, 106%. Further, the growth was 111% in the test with MALME-3M melanoma; 78.8% in the test with MDA-MB-231 breast; 117% with RXF 393 renal; 112% in the test with SF-268 CNS; 123% with SF-295 CNS; 92% in the test on SF-539 CNS. Besides, the growth with UACC-257 melanoma is 109%; in the test on M14 melanoma, 95.9%.

For `COc1ccc(-c2c(N)n[nH]c2-c2ccc(Cl)cc2O)cc1OC`, the growth in the test with NCI-H23 lung is 83.2%; in the test on NCI-H226 lung it was 79.8%; in the test with NCI-H322M lung it was 92.4%; in the test on HOP-62 NSCLC it was 91.5%; in the test on NCI-H460 lung, 94.5%; in the test with HOP-92 NSCLC, 69.2%. For the same compound, the growth is 84.3% with NCI-H522 lung; 92.9% in the test with A549/ATCC NSCLC; 86.6% in the test on 786-0 renal; 113% with COLO 205 colon; 101% with DU-145 prostate; 75.5% with K-562 leukemia. The growth in the test on MALME-3M melanoma is 105%; in the test with MDA-MB-231 breast, 106%; in the test on RXF 393 renal, 98.2%; in the test on SF-268 CNS, 102%; in the test with SF-295 CNS, 99.2%; with SF-539 CNS it was 100%. For the same compound, the growth in the test on UACC-257 melanoma was 93%; in the test on M14 melanoma, 93.2%.
